In PubChem BioAssay AID651661 (Broad Institute, 2012):
Values joined by “and” are separate entries in the source; they are usually repeats but may differ in a detail not shown here. Equal entries are not always repeated. The campaign covered roughly 350,000 compounds. About 2,300 (0.66%) were called active. The sample holds actives, similar compounds and a random draw of the others, so the mix is not that of the screen. Unmarked numbers belong to inactive results.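 The calls were made as follows: active = mean inhibition of at least 50% after viability correction, with every replicate also passing that limit; inconclusive = mean reaches 50% but only one of two replicates passes; inactive = the rest.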

Test: EWS/Fli-driven NR0B1 reporter inhibitors, primary screen, A673 cells, NR0B1 luciferase, luminescence, MLPCN library (AID 651661);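 also: firefly luciferase signal divided by Alamar Blue viability fluorescence both relative to DMSO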
Conditions: viability-normalised, at 12.6 µM, stronger effect = higher value

SMILES	inhibition
OC[C@@H]1[C@H]2c3ccccc3NC[C@H]2N1Cc1cccnc1	3.74%
COc1ccc(C#Cc2ccc([C@H]3[C@H](CO)N4CCCCN(C(=O)Cc5ccccc5)C[C@@H]34)cc2)cc1	-12.7%
CC1C(=O)OC2CCN3CC=C(COC(=O)C(C)(O)C1(C)O)C23 (stereo not given)	0.572%
CCOC(=O)[C@]12Cc3ccccc3[C@H]1N(C1CCCCC1)C(=O)c1cc(OC)ccc12	56.3% (active)
COc1cccc(-c2nc3ccc(N4CCN(C)CC4)cc3[nH]2)c1	54% (active)
C[C@]12CCC3C(CC[C@H]4C[C@@H](O)CC[C@]34C)C1C[C@@H](O)[C@H]2O (stereo not given in full)	0.611%
C[C@H]1CN([C@@H](C)CO)C(=O)CCCn2nncc2CO[C@H]1CN(C)C(=O)Oc1cccc2ccccc12	-6.63% and -4.29% and 4.35%
CCOC(=O)[C@]12Cc3cc(OC)ccc3[C@H]1N(C(C)C)C(=O)c1ccccc12	16.8%
O=C(O)[C@@H]1[C@@H](CO)[C@@H]2Cn3c(ccc(-c4ccccc4F)c3=O)[C@H]1N2C(=O)c1cccnc1	-3.75%
CN(C)CC1Oc2ccccc2OC1(O)c1ccccc1 (stereo not given)	55.9% (active)
CC(=O)NCC1=C(c2ccc3ccccc3c2)C[C@@H]2CC[C@H]1N2Cc1ccco1	9.45%
CCN(CC)C(=O)[C@@H]1C=C2c3cccc4[nH]c(Br)c(c34)C[C@H]2N(C)C1	-3.36%
O=C(NCC1=C(c2ccc3ccccc3c2)C[C@@H]2CC[C@H]1N2Cc1ccco1)c1cccs1	2.23%
C[C@@H]1CN([C@H](C)CO)C(=O)CCCn2cc(nn2)CO[C@@H]1CN(C)C(=O)Oc1cccc2ccccc12	4.15%
O=c1[nH]c2ccccc2n1C1CCN(C(c2ccccc2)c2nnnn2Cc2ccccc2)CC1 (stereo not given)	21.9%
Brc1ccc2c(c1)CNCc1cnnn1-2	-10.6%
COc1cc(OC)cc(C(=O)NCCN2CCC3(CC2)C(=O)NCN3c2ccccc2)c1	-1.8%
C[C@]12CCC3C(CC[C@H]4C[C@@H](O)CC[C@]34C)C1CC[C@@H]2O (stereo not given in full)	-5.07%
O=C(NC[C@@H]1CC[C@H]2NC[C@H]2O1)C1CCCC1	-22.4%
COC(=O)[C@H]1[C@H](CO)[C@H]2Cn3c(ccc(-c4cccc(F)c4)c3=O)[C@@H]1N2Cc1ccccc1	-28.1%
O=C1NC(=O)N(Cc2ccco2)C(=O)/C1=C\c1ccc(-c2ccc(F)cc2)o1	20%
O=c1[nH]c2ccccc2n1C1CCN(C(c2ccnc3ccccc23)c2nnnn2Cc2ccccc2)CC1 (stereo not given)	6.09%
C[C@]12CC[C@H](O)C[C@H]1CC[C@@H]1C2CC[C@]2(C)[C@@H](C3=CC(=O)OC3)[C@@H](O)C[C@]12O (stereo not given in full)	64.9% (active)
O=C(O)COc1ccccc1/C=C1\C(=O)NC(=O)N(CCC2=CCCCC2)C1=O	2.19%
Cc1cc(N2CCNC[C@@H]2C)ccc1N1CC[C@H](O)C1	-8.38%
Cc1nc2ccc(N3CCN(C)CC3)cc2nc1C	1.28%
COC(=O)C[C@@H]1CC[C@@H]2NC[C@@H](O)COC[C@H]2O1	-11.3%
O=C1NC(=O)N(CCc2ccc(F)cc2)C(=O)/C1=C/C=C/c1ccccc1	66.1% (active)
COC1C(O)C(C)OC(OC2CCC3(C=O)C(CCC4C3CCC3(C)C(C5=CC(=O)OC5)CCC43O)C2)C1O (stereo not given)	61.9% (active)
CCC(C)NC1(c2ccccc2)CCCCC1 (stereo not given)	-1.85%
